Assay results from PubChem BioAssay.
“And” between values parts separate entries of the source, which are not always exact repeats. Identical values can stand only once. Inconclusive results are not listed. The source made the active and inactive calls.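 Rule for the calls, unless noted: active = normalized viability below 100% at a tested concentration; inactive = the rest.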

How the values were obtained:
[1] = growth inhibition of DIPG glioma cells, dose response, cell-based, SU-DIPG-XVII, MIPE5.0, CellTiter-Glo, qHTS (AID 1347060; cut-off not given, nearly all actives have AC50 up to about 26 µM;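 for AC50: cells exposed to compound for 48 hours before viability readout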); settings: SU-DIPG-XVII viability, CellTiter-Glo ATP luminescence
[2] = growth inhibition of DIPG glioma cells, dose response, cell-based, SU-DIPG-XIII, MIPE4.0, CellTiter-Glo, qHTS (AID 1347061; cut-off not given, nearly all actives have AC50 up to about 37 µM;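 note: cells exposed to compound for 48 hours before readout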); settings: SU-DIPG-XIII viability, CellTiter-Glo ATP luminescence
[3] = growth inhibition of DIPG glioma cells, dose response, cell-based, JHH-DIPG-1, MIPE4.0, CellTiter-Glo, qHTS (AID 1347062; cut-off not given, nearly all actives have AC50 up to about 27 µM;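 for AC50: cells exposed to compound for two days before readout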); settings: JHH-DIPG-1 viability, CellTiter-Glo ATP luminescence
[4] = growth inhibition of DIPG glioma cells, dose response, cell-based, SU-DIPG-XIII, MIPE5.0, CellTiter-Glo, qHTS (AID 1347064; cut-off not given, nearly all actives have AC50 up to about 23 µM;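 for AC50: cells exposed to compound for 48 hours before the viability read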); settings: SU-DIPG-XIII viability, CellTiter-Glo ATP luminescence
[5] = viability loss in pontine glioma line – cell-based, SU-DIPG-XXV, MIPE5.0, CellTiter-Glo, qHTS, dose response (AID 1347065; cut-off not given, nearly all actives have AC50 up to about 26 µM;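 note: cells exposed to compound for 48 hours before ATP readout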); settings: CellTiter-Glo ATP luminescence
[6] = SU-DIPG-VI glioma cell viability, MIPE4.0 library, CellTiter-Glo luminescence, qHTS (AID 1347066; cut-off not given, nearly all actives have AC50 up to about 30 µM;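 note: cells exposed to compound for 48 hours before readout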); settings: CellTiter-Glo ATP luminescence
[7] = SU-DIPG-XXV glioma cell viability, MIPE5.0 library, qHTS (AID 1347068; cut-off not given, nearly all actives have IC50 up to about 30 µM;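 for IC50: cells exposed to compound for 48 hours before viability readout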)
[8] = JHH-DIPG-1 glioma cell viability, MIPE5.0 library, CellTiter-Glo luminescence, qHTS (AID 1347067; cut-off not given, nearly all actives have AC50 up to about 26 µM;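 note: cells exposed to compound for 48 hours before readout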); settings: JHH-DIPG-1 glioma viability, CellTiter-Glo ATP luminescence
[9] = sensitizers of A549 cells to miR-34 induction, primary screen, imaging, A549 dox-inducible miR-34, nuclei and caspase counts (AID 1347080;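 active = compounds whose cell count with miR-34 switched on is under 0.7 times the count with it off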); settings: A549 miR-34 inducible, Hoechst nuclei count, 48 h
[10] = modifiers of HSF1 nuclear foci, imaging, Selleck Cancer Library (AID 1347162; in the data active = plate-normalised HSF1 focus index below about 0.46); settings: human cells, at 10 µM; SSMD: measured here: HSF1 foci SSMD mean; cell count: measured here: cell number; plate-normalised HSF1 focus index: stronger effect = lower value
[11] = survival rescue of mitochondrial mutant cells in low glucose, primary screen, MELAS cybrids, Rieske KO mouse fibroblasts, CellTiter-Glo (AID 1508586;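 active = mean z-score across replicates of 1.96 or higher in either the MELAS or the Rieske mutant cell line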;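 note: z relative to plate mean and SD of compound and empty wells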)
[12] = ovarian cancer cell viability with rucaparib, profiling panel, oncology-focused library, rucaparib conditional (AID 1508598); settings: patient-derived ovarian cancer cells, CellTiter-Glo viability, 144 h, stronger effect = lower value
[13] = stronger effect = lower value, cell number ratio, induced over uninduced
[14] = measured here: relative caspase fold change +Dox/-Dox
[15] = measured here: total cells with miR-34 induction, stronger effect = lower value
[16] = measured here: total cells without miR-34 induction
[17] = MELAS cybrid survival, CellTiter-Glo 48 h, stronger effect = higher value
[18] = Rieske KO mouse fibroblast survival, CellTiter-Glo 72 h
[19] = at 0.000305 µM, OCI-C5x cells, with rucaparib 10 µM, 100% = cells with rucaparib alone
[20] = at 0.000305 µM, OCI-C5x cells, without rucaparib
[21] = at 0.000305 µM, OCI-P5x cells, with rucaparib 20 µM, 100% = cells with rucaparib alone
[22] = at 0.000305 µM, OCI-P5x cells, without rucaparib
[23] = at 0.00122 µM, OCI-C5x cells, with rucaparib 10 µM, 100% = cells with rucaparib alone
[24] = at 0.00122 µM, OCI-C5x cells, without rucaparib
[25] = at 0.00122 µM, OCI-P5x cells, with rucaparib 20 µM, 100% = cells with rucaparib alone
[26] = at 0.00122 µM, OCI-P5x cells, without rucaparib
[27] = at 0.00488 µM, OCI-C5x cells, with rucaparib 10 µM, 100% = cells with rucaparib alone
[28] = at 0.00488 µM, OCI-C5x cells, without rucaparib
[29] = at 0.00488 µM, OCI-P5x cells, with rucaparib 20 µM, 100% = cells with rucaparib alone
[30] = at 0.00488 µM, OCI-P5x cells, without rucaparib
[31] = at 0.0195 µM, OCI-C5x cells, with rucaparib 10 µM, 100% = cells with rucaparib alone
[32] = at 0.0195 µM, OCI-C5x cells, without rucaparib
[33] = at 0.0195 µM, OCI-P5x cells, with rucaparib 20 µM, 100% = cells with rucaparib alone
[34] = at 0.0195 µM, OCI-P5x cells, without rucaparib
[35] = at 0.0781 µM, OCI-C5x cells, with rucaparib 10 µM, 100% = cells with rucaparib alone
[36] = at 0.0781 µM, OCI-C5x cells, without rucaparib
[37] = at 0.0781 µM, OCI-P5x cells, with rucaparib 20 µM, 100% = cells with rucaparib alone
[38] = at 0.0781 µM, OCI-P5x cells, without rucaparib
[39] = at 0.313 µM, OCI-C5x cells, with rucaparib 10 µM, 100% = cells with rucaparib alone
[40] = at 0.313 µM, OCI-C5x cells, without rucaparib
[41] = at 0.313 µM, OCI-P5x cells, with rucaparib 20 µM, 100% = cells with rucaparib alone
[42] = at 0.313 µM, OCI-P5x cells, without rucaparib
[43] = at 1.25 µM, OCI-C5x cells, with rucaparib 10 µM, 100% = cells with rucaparib alone
[44] = at 1.25 µM, OCI-C5x cells, without rucaparib
[45] = at 1.25 µM, OCI-P5x cells, with rucaparib 20 µM, 100% = cells with rucaparib alone
[46] = at 1.25 µM, OCI-P5x cells, without rucaparib
[47] = at 5 µM, OCI-C5x cells, with rucaparib 10 µM, 100% = cells with rucaparib alone
[48] = at 5 µM, OCI-C5x cells, without rucaparib
[49] = at 5 µM, OCI-P5x cells, with rucaparib 20 µM, 100% = cells with rucaparib alone
[50] = at 5 µM, OCI-P5x cells, without rucaparib

Cn1c(CNc2ccc(C(=N)N)cc2)nc2cc(C(=O)N(CCC(=O)O)c3ccccn3)ccc21
inactive: outcome [1] | outcome [2] | outcome [3] | outcome [4] | outcome [5] | outcome [6] | outcome [7]

Cn1cnc2c(F)c(Nc3ccc(Br)cc3Cl)c(C(=O)NOCCO)cc21
active: AC50 [1] 4.17 µM | AC50 [2] 10.5 µM | AC50 [3] 9.35 µM | AC50 [4] 5.9 µM | AC50 [5] 4.68 µM | AC50 [8] 0.833 µM | viability [12, 21] 80.8% | viability [12, 22] 84.9% | viability [12, 24] 92.6% | viability [12, 25] 81.4% | viability [12, 26] 82.8% | viability [12, 28] 93.7% | viability [12, 29] 70.3% | viability [12, 30] 75.1% | viability [12, 32] 92.3% | viability [12, 33] 56.4% | viability [12, 34] 70.1% | viability [12, 36] 83.8% | viability [12, 37] 53.5% | viability [12, 38] 65.2% | viability [12, 40] 80.4% | viability [12, 41] 43.6% | viability [12, 42] 59.6% | viability [12, 43] 84% | viability [12, 44] 82.2% | viability [12, 45] 38.2% | viability [12, 46] 61.5% | viability [12, 47] 49.5% | viability [12, 48] 51.1% | viability [12, 49] 25.6% | viability [12, 50] 32.7%
3730: cell count [9, 16]
3770: cell count [9, 15]
0.759: fold change [9, 14]
inactive: outcome [6] | fold change [9, 13] 1.01 | plate-normalised HSF1 focus index [10] 1.09 | z-score [11, 17] -0.103 | viability [12, 19] 105% | viability [12, 20] 106% | viability [12, 23] 104% | viability [12, 27] 101% | viability [12, 31] 110% | viability [12, 35] 102% | viability [12, 39] 104%
2.54: SSMD [10]
-0.489: z-score [11, 18]
7320: cell count [10]

O=C(O)CCCc1c[nH]c2ccccc12
0.218 and 0.556: z-score [11, 18]
8600 and 8570: cell count [9, 15]
9590 and 9280: cell count [9, 16]
0.369 and 0.81: fold change [9, 14]
inactive: outcome [1] | outcome [2] | outcome [3] | outcome [4] | outcome [5] | outcome [6] | outcome [8] | outcome [7] | fold change [9, 13] 0.897 and 0.923 | z-score [11, 17] 0.687 and -0.261

CCCCC(F)(F)[C@@]1(O)CC[C@H]2[C@@H](CC(=O)[C@@H]2CCCCCCC(=O)O)O1
inactive: outcome [1] | outcome [2] | outcome [3] | outcome [4] | outcome [5] | outcome [6] | outcome [8] | outcome [7]

CC(C)(N)C(=O)N[C@H](COCc1ccccc1)C(=O)N1CCC2(CC1)CN(S(C)(=O)=O)c1ccccc12
inactive: outcome [1] | outcome [2] | outcome [3] | outcome [4] | outcome [5] | outcome [6] | outcome [8] | outcome [7]

O=C(Nc1ncc(-c2cc(C(F)F)nn2-c2c(Cl)cccc2Cl)s1)C1CC1
active: AC50 [1] 0.833 µM | AC50 [2] 13.2 µM | AC50 [3] 0.662 µM | AC50 [4] 2.35 µM | AC50 [5] 1.05 µM | AC50 [6] 5.26 µM | AC50 [8] 1.32 µM | IC50 [7] 1.18 µM

O=C(O)C1=CC(O)C(O)[C@H](O)C1 (stereo not given in full)
inactive: outcome [1] | outcome [2] | outcome [3] | outcome [4] | outcome [5] | outcome [8] | outcome [7]

CC(=O)OCCN1C(=O)c2c(C)nc3ccc(S(=O)(=O)N4CCOCC4)cc3c2C1=O
2.02: SSMD [10]
inactive: outcome [1] | outcome [2] | outcome [3] | outcome [4] | outcome [5] | outcome [6] | outcome [8] | outcome [7] | plate-normalised HSF1 focus index [10] 1.12
7180: cell count [10]

COc1cc2c(Oc3ccc4[nH]c(C)cc4c3F)ncnc2cc1OCCCN1CCCC1
-0.313: z-score [11, 18]
3760: cell count [9, 16]
inactive: fold change [9, 13] 0.973 | z-score [11, 17] -0.469 | viability [12, 19] 123% | viability [12, 20] 103% | viability [12, 23] 114% | viability [12, 24] 112% | viability [12, 25] 105% | viability [12, 27] 107% | viability [12, 31] 123% | viability [12, 35] 126% | viability [12, 36] 101% | viability [12, 39] 116% | viability [12, 43] 123% | viability [12, 44] 107% | viability [12, 45] 110% | viability [12, 47] 131% | viability [12, 48] 115%
3660: cell count [9, 15]
1.09: fold change [9, 14]
active: AC50 [1] 1.86 µM | AC50 [2] 6.62 µM | AC50 [3] 20.9 µM | AC50 [4] 2.35 µM | AC50 [5] 2.09 µM | AC50 [6] 23.5 µM | AC50 [8] 11.8 µM | IC50 [7] 16.6 µM | viability [12, 21] 96.3% | viability [12, 22] 88.7% | viability [12, 26] 94% | viability [12, 28] 99.8% | viability [12, 29] 97.5% | viability [12, 30] 91.6% | viability [12, 32] 96.3% | viability [12, 33] 97.8% | viability [12, 34] 93.1% | viability [12, 37] 81.8% | viability [12, 38] 92% | viability [12, 40] 98.1% | viability [12, 41] 91.9% | viability [12, 42] 94.6% | viability [12, 46] 86.9% | viability [12, 49] 76.9% | viability [12, 50] 82.8%

O=C(NC[C@H](O)CO)c1ccncc1Nc1ccc(I)cc1F
active: AC50 [1] 0.742 µM | AC50 [2] 1.32 µM | AC50 [3] 1.48 µM | AC50 [4] 0.417 µM | AC50 [5] 0.59 µM | AC50 [8] 0.332 µM
inactive: outcome [6] | outcome [7]
